Experimental data published in PubChem BioAssay (Tox21).
Records with an inconclusive call do not appear. Calls of active or inactive are those of the source. Unless noted, calls come from the whole dose curve; as a rule, active = well fitted curve in the direction sought with a large enough effect in the repeat runs; inconclusive = weak or mixed curves; inactive = no such curve, though single readings can be large; an effect the other way counts as inactive or inconclusive.

Assays:
[1] = qHTS assay to identify small molecule agonists of the estrogen related receptor signaling pathway with the pleiotropic PPARgamma coactivator (PGC) (AID 1224823)
Outline: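 PGC/ERR reporter cells were seeded, rested 6 h at 37 C/5% CO2, then exposed to compounds in DMSO by pin transfer for 18 h at 37 C. Luciferase activity was read as luminescence after One-Glo reagent and 30 min at room temperature.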

[2] = qHTS assay to identify small molecule antagonists of the estrogen related receptor (ERR) signaling pathway from Tox21 library - cell viability counter screen (AID 1224834); note: nearly all actives have a fitted effect of over 30% in size
Outline: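 Fluorescence from CellTiter-Fluor gives the viability read-out, taken 30 min after reagent addition. Before that, ERR cells seeded 6 h earlier were incubated with compounds for 17.5 h at 37 C.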

[3] = molecular target: Luciferin 4-monooxygenase (Photinus pyralis) (UniProt P08659); test: qHTS assay to identify small molecule inhibitors of firefly luciferase (AID 1224835); note: nearly all actives have a fitted effect of over 25% in size
Luciferin 4-monooxygenase (Photinus pyralis), sequence (P08659 whole entry, looked up): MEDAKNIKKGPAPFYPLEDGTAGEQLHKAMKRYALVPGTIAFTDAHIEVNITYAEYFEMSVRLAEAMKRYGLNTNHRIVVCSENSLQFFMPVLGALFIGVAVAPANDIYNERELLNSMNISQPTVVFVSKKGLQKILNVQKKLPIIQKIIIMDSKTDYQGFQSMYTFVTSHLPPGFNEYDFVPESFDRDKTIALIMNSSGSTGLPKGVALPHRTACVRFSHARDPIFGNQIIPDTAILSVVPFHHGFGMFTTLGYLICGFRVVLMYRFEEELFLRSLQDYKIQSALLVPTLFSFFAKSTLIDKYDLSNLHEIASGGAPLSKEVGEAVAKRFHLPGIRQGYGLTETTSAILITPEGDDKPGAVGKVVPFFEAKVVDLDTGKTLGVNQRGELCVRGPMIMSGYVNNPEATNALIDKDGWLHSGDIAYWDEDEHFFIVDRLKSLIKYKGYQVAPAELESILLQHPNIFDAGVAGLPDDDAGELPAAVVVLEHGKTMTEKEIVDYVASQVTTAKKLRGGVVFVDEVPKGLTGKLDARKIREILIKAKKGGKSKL
Outline: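 Inhibition of purified Photinus luciferase is measured by luminescence. Substrate levels (D-luciferin, ATP) sit at their KM values. Each compound is tested in a concentration series.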

[4] = qHTS assay to identify small molecule agonists of the constitutive androstane receptor (CAR) signaling pathway - cell viability counter screen (AID 1224836); note: nearly all actives have a fitted effect of over 45% in size
Outline: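 Double-stable HepG2 hepatoma cells (hCAR plus CYP2B6-2.2kb) are treated for 23 h at 37 C with test compounds in 15-point concentration series. PK11195 at 0.75 uM final is co-added. Cell viability is quantified by CellTiter-Fluor.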

[5] = qHTS assay to identify small molecule antagonists of the constitutive androstane receptor (CAR) signaling pathway - cell viability counter screen (AID 1224837); note: nearly all actives have a fitted effect of over 45% in size
Outline: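 HepG2-CYP2B6-hCAR cells, 2500/well, 4 hr pre-incubation; compound titration, 15 conc.; CITCO 50 nM final; 23 hr, 37 C/5% CO2; CellTiter-Fluor, fluorescence intensity.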

[6] = molecular target: Nuclear receptor subfamily 1 group I member 3 (Homo sapiens) (UniProt Q14994); test: qHTS assay to identify small molecule antagonists of the constitutive androstane receptor (CAR) signaling pathway (AID 1224838);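 note: HepG2 cells stably expressing hCAR with CYP2B6 luciferase reporter stimulated by CITCO; nearly all actives have a fitted effect of over 40% in size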
Nuclear receptor subfamily 1 group I member 3 (Homo sapiens), sequence (Q14994 whole entry, looked up): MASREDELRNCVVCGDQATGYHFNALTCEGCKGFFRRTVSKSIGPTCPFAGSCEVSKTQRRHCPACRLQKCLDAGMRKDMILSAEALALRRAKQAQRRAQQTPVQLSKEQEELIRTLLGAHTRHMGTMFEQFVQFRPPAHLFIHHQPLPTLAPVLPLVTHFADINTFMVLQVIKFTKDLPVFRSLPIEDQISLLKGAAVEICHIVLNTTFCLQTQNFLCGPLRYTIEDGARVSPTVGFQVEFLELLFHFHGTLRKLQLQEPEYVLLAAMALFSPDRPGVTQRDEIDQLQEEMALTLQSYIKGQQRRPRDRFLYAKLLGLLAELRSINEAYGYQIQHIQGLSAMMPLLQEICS
Outline: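 HepG2-CYP2B6-hCAR cells; 4 h pre-incubation; cpd (15 conc) + CITCO 50 nM final; 24 h, 37 C/5% CO2; ONE-Glo, luminescence.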

[7] = qHTS assay to identify small molecule antagonists of the estrogen related receptor signaling pathway with the pleiotropic PPARgamma coactivator (PGC) from Tox21 10K library - cell viability counter screen (AID 1224840; active = well fitted cell-killing curve with a large enough effect in the repeat runs, not every such curve was filed as active; note: nearly all actives have a fitted effect of over 40% in size)
Outline: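 PGC/ERR cells, 2,000/well; 6 h pre-incubation 37 C/5% CO2; cpd in DMSO via pin tool; 17.5 h 37 C; CellTiter-Fluor, 30 min; fluorescence.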

[8] = qHTS assay to identify small molecule antagonists of the estrogen related receptor signaling pathway with the pleiotropic PPARgamma coactivator (PGC) from Tox21 10K library (AID 1224841; call rule not given here; note: actives are mostly falling curves and most rising ones were filed inactive; nearly all actives have a fitted effect of over 50% in size)
Outline: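 PGC/ERR cell line, 2,000 cells/well; 6 h pre-incubation 37 C/5% CO2; compounds (DMSO) pinned in; 18 h, 37 C; One-Glo, 30 min RT; luminescence.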

[9] = qHTS assay to identify small molecule agonists of the estrogen related receptor signaling pathway with the pleiotropic PPARgamma coactivator (PGC) from Tox21 10K library (AID 1224842); note: nearly all actives have a fitted effect of over 15% in size
Outline: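 Luminescence from One-Glo (30 min, room temperature) measured after PGC/ERR cells had 18 h at 37 C with pinned compound (23 nL in DMSO). Cells had been seeded at 2,000 per well and pre-incubated 6 h.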

[10] = molecular target: Thyrotropin receptor (Homo sapiens) (UniProt P16473); test: qHTS assay to identify small molecule agonists of the thyroid stimulating hormone receptor (TSHR) signaling pathway (AID 1224843; calls by dose curve; note: nearly all actives have a fitted effect of over 45% in size)
Thyrotropin receptor (Homo sapiens), sequence (P16473 whole entry, looked up): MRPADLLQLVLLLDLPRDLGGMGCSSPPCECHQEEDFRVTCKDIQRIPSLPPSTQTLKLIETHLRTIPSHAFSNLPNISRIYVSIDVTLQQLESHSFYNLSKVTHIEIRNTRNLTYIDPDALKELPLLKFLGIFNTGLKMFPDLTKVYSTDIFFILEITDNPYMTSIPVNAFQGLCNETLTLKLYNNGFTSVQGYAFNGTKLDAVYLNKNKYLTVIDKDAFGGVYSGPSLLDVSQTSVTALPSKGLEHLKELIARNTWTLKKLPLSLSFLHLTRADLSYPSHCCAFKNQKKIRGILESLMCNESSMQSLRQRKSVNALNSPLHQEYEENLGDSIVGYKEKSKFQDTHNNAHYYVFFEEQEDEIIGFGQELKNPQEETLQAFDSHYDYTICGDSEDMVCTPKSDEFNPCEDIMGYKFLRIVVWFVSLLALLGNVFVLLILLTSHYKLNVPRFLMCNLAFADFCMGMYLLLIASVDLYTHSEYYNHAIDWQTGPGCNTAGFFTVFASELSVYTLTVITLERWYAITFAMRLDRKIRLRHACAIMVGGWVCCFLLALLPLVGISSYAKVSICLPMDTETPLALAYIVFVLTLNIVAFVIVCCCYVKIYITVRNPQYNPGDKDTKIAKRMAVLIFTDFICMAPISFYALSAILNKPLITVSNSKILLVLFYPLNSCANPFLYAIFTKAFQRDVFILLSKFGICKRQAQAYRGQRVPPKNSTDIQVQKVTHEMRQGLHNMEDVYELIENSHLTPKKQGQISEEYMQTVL
Outline: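 HEK293 cells stably bearing the thyrotropin receptor were plated at 800 cells/well and challenged with compound (30 min, RT). Accumulated cAMP was quantified via cAMP-d2 competing for cryptate-tagged antibody.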

[11] = qHTS assay to identify small molecule agonists of the hypoxia (HIF-1) signaling pathway - cell viability counter screen (AID 1224844; calls by dose curve; note: nearly all actives have a fitted effect of over 50% in size)
Outline: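 ME-180 HRE-bla cells, 2,000/well, 0.5% dialyzed FBS; 5 hr settle, 17 hr compound at 37C/5% CO2; CCF4-AM reporter read first, then CellTiter-Glo luminescence after 30 min RT.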

[12] = qHTS assay to identify small molecule agonists of H2AX (AID 1224845; active = well fitted activation curve with a large enough effect in the signal ratio in the repeat runs, not every such curve was filed as active; the % refers to the signal ratio)
Outline: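 Phospho-H2AX Ser139 measured by HTRF (ex 320 nm; em 665 and 620 nm) after 24 hr antibody incubation. Compounds, 15 concentrations, 0.76% DMSO, were applied to CHO-K1 cells for 3hr at 37C before lysis.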

[13] = qHTS assay to identify small molecule agonists of H2AX - cell viability counter screen (AID 1224847; calls by dose curve;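 note: wild-type CHO-K1 cells; top concentration of the series differs between compounds; nearly all actives have a fitted effect of over 30% in size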)
Outline: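 For this counter screen, overnight-attached CHO-K1 cells received test compounds (15 concentrations, 0.76% DMSO final); 3 hr later at 37C, CellTiter-Glo reagent was added and luminescence recorded after 30 min at room temperature.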

[14] = qHTS assay to identify small molecule antagonists of the estrogen related receptor (ERR) signaling pathway from Tox21 library (AID 1224848); note: nearly all actives have a fitted effect of over 50% in size
Outline: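 Reading was by luminescence 30 min after ONE-Glo addition. Before that, ERR cells at 2,000 per well had rested 6 h at 37 C/5% CO2 and then received pin-tooled compounds in DMSO for 18 h at 37 C.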

[15] = qHTS assay to identify small molecule agonists of the estrogen related receptor (ERR) signaling pathway from Tox21 library (AID 1224849; calls by dose curve; note: nearly all actives have a fitted effect of over 15% in size); settings: ERR reporter cell line, ONE-Glo luciferase, 18 h
Outline: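 ERR cells, 6 h pre-incubation 37 C/5% CO2; cpd in DMSO pinned; 18 h 37 C; ONE-Glo added, 30 min RT; luminescence read. Agonist mode, qHTS.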

[16] = qHTS RealTime-Glo MT Cell Viability Assay in HepG2 cells - 24 hour (AID 1224867); note: nearly all actives have a fitted effect of over 50% in size
Outline: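 HepG2 cells were seeded at 600 cells/well together with NanoLuc luciferase and a cell-permeant prosubstrate, preincubated 5 h at 37 C/5% CO2, then pin-dosed with compounds in DMSO. Nonlytic luminescence from viable cells was read at each time point.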

[17] = qHTS RealTime-Glo MT Cell Viability Assay in HEK293 cells - 32 hour (AID 1224868)
Outline: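 HEK293 cells were seeded at 600 cells/well together with NanoLuc luciferase and cell-permeant prosubstrate, preincubated 5 h at 37 C/5% CO2, then given compound in DMSO by pintool. Luminescence from viable-cell prosubstrate reduction was read repeatedly over 40 h.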

[18] = A CellTox Green Cytotoxicity Assay to monitor cytotoxicity in HEK293 cells - 0 hour (AID 1224869); note: nearly all actives have a fitted effect of over 50% in size
Outline: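 Nonlytic real-time cytotoxicity: HEK293 + CellTox Green reagent plated, 5 h preincubation, pintool compound addition (23 nL in DMSO), 37 C for 40 h, fluorescence measured at successive time points.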

[19] = molecular target: Nuclear receptor subfamily 1 group I member 3 (Homo sapiens) (UniProt Q14994); test: qHTS assay to identify small molecule agonists of the constitutive androstane receptor (CAR) signaling pathway (AID 1224839);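 note: HepG2 cells stably carrying human CAR and a CYP2B6 luciferase reporter; nearly all actives have a fitted effect of over 15% in size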
Outline: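 Readout: firefly luciferase luminescence via ONE-Glo. System: HepG2 double-stable for hCAR and CYP2B6-2.2kb. Conditions: 15-point compound titration, PK11195 at 0.75 uM final, 24 h incubation.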

[20] = at 92.4 µM (top of the series) unless noted
% is set by controls: 0 for no effect and ±100 for the full control effect.

CCn1nc(C(=O)O)c(=O)c2cc3c(cc21)OCO3
inactive: outcome [1] | Potency [2] | Potency [3] | Potency [4] | Potency [5] | Potency [6] | Potency [7] | Potency [8] | outcome [9] | Potency [10] | Potency [11] | outcome [12] | Potency [13] | Potency [14] | activity change, positive = activation [15, 20] 7.18% [at 42.5 µM] | Potency [16] | Potency [17] | Potency [18]

Nc1c2c(nc3ccccc13)CCCC2O (stereo not given)
inactive: outcome [1] | Potency [2] | Potency [3] | Potency [4] | Potency [5] | Potency [6] | Potency [19] | Potency [7] | Potency [8] | outcome [9] | Potency [10] | Potency [11] | outcome [12] | Potency [13] | activity change, positive = activation [15, 20] 0.138% [at 42.5 µM] | Potency [16] | Potency [17] | Potency [18]

COCCc1ccc(OCC(O)CNC(C)C)cc1 (stereo not given)
inactive: outcome [1] | Potency [2] | Potency [3] | Potency [4] | Potency [5] | Potency [6] | Potency [19] | Potency [7] | Potency [8] | outcome [9] | Potency [10] | Potency [11] | outcome [12] | Potency [13] | activity change, positive = activation ([15]; at 42.5 µM (top of the series)) 5.48% | activity change, positive = activation ([15]; at 92.4 µM (top of the series)) -13% | Potency [16] | Potency [17] | Potency [18]

CCn1ccnc1CC1COc2ccccc2O1 (stereo not given)
inactive: outcome [1] | Potency [2] | Potency [3] | Potency [4] | Potency [5] | Potency [6] | Potency [19] | Potency [7] | Potency [8] | Potency [10] | Potency [11] | outcome [12] | Potency [13] | activity change, positive = activation [15, 20] 8.29% [at 42.5 µM] | Potency [16] | Potency [17] | Potency [18]

CCO/C([O-])=N/c1c[n+](N2CCOCC2)no1
inactive: outcome [1] | Potency [2] | Potency [3] | Potency [4] | Potency [5] | Potency [7] | Potency [8] | outcome [9] | Potency [10] | Potency [11] | outcome [12] | Potency [13] | Potency [14] | activity change, positive = activation [15, 20] 0.723% [at 42.5 µM] | Potency [16] | Potency [17] | Potency [18]

O=C(O)CN(CCOCCOCCN(CC(=O)O)CC(=O)O)CC(=O)O
inactive: outcome [1] | viability change, negative = cytotoxic [2] 1.46% [at 0.349 µM] | viability change, negative = cytotoxic [4] -0.739% [at 0.349 µM] | activity change, negative = cytotoxicity [5] 4% [at 0.349 µM] | viability change, negative = cytotoxic [7] -9.4% [at 0.349 µM] | activity, negative = inhibition [8] 5.6% [at 0.349 µM] | activation [9] -0.694% [at 0.349 µM] | activation [10] -8.79% [at 0.349 µM] | activity change, negative = cytotoxicity [11] -1.26% [at 0.29 µM] | activation (H2AX phosphorylation) [12] -0.327% [at 0.582 µM] | activity change, negative = cytotoxicity [13] 3.97% [at 0.582 µM] | activity, negative = inhibition [14] 2.61% [at 0.349 µM] | activity change, positive = activation [15, 20] 1.46% [at 0.349 µM] | activity change, negative = cytotoxicity [16] -0.276% [at 0.29 µM] | activity change, negative = cytotoxic [17] 6.99% [at 0.29 µM] | cytotoxicity [18] 0.267% [at 0.29 µM]
